The campaign covered roughly 16,000 compounds. About 5,100 (32%) were called active. Inconclusive results (about 25%) are left out. Some of the results follow. Values without a mark were called inactive. The call rests on the fitted dose curve; in most records, active means well fitted curve in the direction sought with a large enough effect; inconclusive means small, poorly fitted or top-dose-only effect, or effect the other way; inactive means no such curve, though single readings can be large or run the other way.
On the % scale 0 is the no-effect control and ±100 the full control effect.

This experiment deals with Cytochrome P450 3A4 (Homo sapiens) (UniProt P08684). The experiment in a line: Cytochrome panel assay with activity outcomes. The conditions noted are these: recombinant CYP, pro-luciferin dealkylation, luminescence, p450-cyp3a4; series mostly up to 57.1 µM; activity, negative = inhibition: at the top concentration.
Sequence of Cytochrome P450 3A4 (Homo sapiens) (P08684 whole entry, looked up): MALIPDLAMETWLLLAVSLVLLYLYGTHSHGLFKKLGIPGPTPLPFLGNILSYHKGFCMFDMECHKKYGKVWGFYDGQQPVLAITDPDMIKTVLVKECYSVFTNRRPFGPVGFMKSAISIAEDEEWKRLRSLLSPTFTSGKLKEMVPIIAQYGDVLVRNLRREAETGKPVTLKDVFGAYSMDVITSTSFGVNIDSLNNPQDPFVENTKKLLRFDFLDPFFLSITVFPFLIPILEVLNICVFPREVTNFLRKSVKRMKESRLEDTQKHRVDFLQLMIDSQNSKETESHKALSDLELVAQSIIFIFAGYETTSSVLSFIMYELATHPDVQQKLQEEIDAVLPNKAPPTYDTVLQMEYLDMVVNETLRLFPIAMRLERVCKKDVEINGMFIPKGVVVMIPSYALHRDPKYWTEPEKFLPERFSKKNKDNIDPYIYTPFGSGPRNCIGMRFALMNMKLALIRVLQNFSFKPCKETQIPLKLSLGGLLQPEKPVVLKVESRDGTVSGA
Turning to `Cc1ccccc1Oc1ncnc2sccc12`, the “activity, negative = inhibition” value is -7.77%.

Usually AC50 stands for the midpoint of the concentration-response curve, whichever way the signal moves. As for `CCc1cc2cc(C)c(C)cc2nc1SCC(=O)NNC(=O)c1ccco1`, the AC50 was 8.91 µM (active). On the same count and under the same terms, with `Cc1noc(C)c1-c1cncnc1NCc1cccnc1` the figure was 3.16 µM (active). For `COc1ccccc1CCn1c(=O)c(-c2cccc(Cl)c2)nc2cncnc21`, the AC50 was 6.31 µM (active). `COc1ccc(/C=N/Nc2snc(SC)c2C#N)cc1OC`: the AC50 was 8.91 µM (active).

Regarding `CC1CN(C(NC(=O)C(C)(C)C)C(Cl)(Cl)Cl)CC(C)O1` (stereo not drawn), the “activity, negative = inhibition” value is -27.5%. Still for that read-out and setting: with `Cc1cc(C(=O)NCc2ccccc2)no1` the figure was -13.3%. `CN(CCc1ccc(Cl)c(Cl)c1)CCN1CCCCCC1`: the AC50 was 10 µM (active). On to `CCCCOc1ccc(-c2nnn(CC(=O)c3c[nH]c4ccccc34)n2)cc1`, for which the “activity, negative = inhibition” value is -0.767%. Consider `Oc1ccc2ccccc2c1Cc1c(O)ccc2ccccc12`, for which the activity, negative = inhibition is -19% [at 11.4 µM]. As for `CCCCCCCC/C=C\CCCCCCCC(=O)NCCc1ccc(O)c(O)c1`, the AC50 is 3.16 µM (active).

With `Cn1c(SCc2nnc(-c3ccc(F)cc3)o2)nnc1C1COc2ccccc2O1` (stereo not drawn), the AC50 is 14.1 µM (active). With `N=c1sccn1CC(=O)Nc1cccc(Oc2ccccc2)c1`, the activity, negative = inhibition is -7.61% [at 11.4 µM]. In the case of `Cc1ccc(SCN2CCCCC2)cc1` (tested in a mixture with another compound), the activity, negative = inhibition was -20% [at 11.4 µM]. Turning to `COc1cccc(-c2cc(NCc3ccc(OC)cc3OC)ncn2)c1`, the AC50 is 2.51 µM (active). On the same count and under the same terms, with `CCOc1ccc(NC(=O)N2CCC(C(N)=O)(N3CCCCC3)CC2)cc1` the entry was “inactive”. In the case of `COc1cccc2c1[C@@H]1CN(CCCCn3c(=O)[nH]c4c(sc5ncc(-c6ccccc6)nc54)c3=O)C[C@H]1CO2`, the AC50 is 15.8 µM (active). The same measure, in the same setting: then `COc1cccc(Cn2c(=O)cnc3cnc(OC)nc32)c1`, with 10 µM (active); and `CC1=C(C(=O)Nc2cccnc2)C(c2cccnc2)n2nc(-c3cccs3)nc2N1` (stereo not drawn), with 14.1 µM (active).

Consider `O=C(O)Cc1sc(-c2ccc(Cl)cc2)nc1-c1ccccc1`, for which the “activity, negative = inhibition” value was -0.953%. Regarding `S=c1nc[nH]c2c1ncn2Cc1ccco1`, the activity, negative = inhibition is -14.9% [at 11.4 µM]. With `CN1C(=O)c2ccccc2C(C(=O)O)C1c1cn(C)c2ccccc12` (stereo not drawn), the “activity, negative = inhibition” value was 7.7% [at 2.29 µM]. The same measure, in the same setting: with `S=C(Nc1ccccc1)Nc1ccc(OCc2ccccc2)cc1` the figure was -16.9%. With `OC[C@@H]1O[C@@H](n2cnc3c(NC4CCCCC4)ncnc32)[C@@H](O)[C@H]1O`, the “activity, negative = inhibition” value was -10.8%. For `COc1cccc(-c2ccc3ncnc(N4CCOCC4)c3c2)c1`, the AC50 is 10 µM (active). The same measure, in the same setting: then `COc1ccccc1CNc1ccnc(-c2ccccc2C(F)(F)F)n1`, with 12.6 µM (active). Regarding `C=CC1=C[C@@H](O)C2OC2C12OCCCO2` (stereo partly drawn), the activity, negative = inhibition is -4.04% [at 11.4 µM]. For the molecule `c1ccc2nc(C3=NCCN3)ccc2c1`, the “activity, negative = inhibition” value is 7.89%.

Take `COC(=O)c1cc(Br)c(=O)n(CCN2CCCC2)c1`: the activity, negative = inhibition is 8.19% [at 2.29 µM]. Regarding `O=c1c2ccccc2c(-c2ccccc2)nn1-c1ccc(Cl)c(Cl)c1`, the “activity, negative = inhibition” value was -18.1%.

Consider `CCOC(=O)c1c(NC(=O)CSc2nnnn2C)sc(C)c1C`, for which the AC50 was 14.1 µM (active).

For `COCCSc1nnc(NC(=O)C(C)(C)C)s1`, the “activity, negative = inhibition” value was -12.7%. For the molecule `CC1CSc2nc3sc4c(c3c(=O)n21)CCCC4` (stereo not drawn), the AC50 was 12.6 µM (active).

With `CCOc1ccccc1NC(=O)C1Cc2ccccc2CN1S(C)(=O)=O` (stereo not drawn), the activity, negative = inhibition is -25.2% [at 11.4 µM]. For the molecule `Cc1ccc2c(C)nc(Nc3nc(CSc4nc5ccccc5[nH]4)cc(=O)[nH]3)nc2c1`, the AC50 was 2.82 µM (active).

As for `O=C(c1ccco1)N1CCN(C(=O)c2nn3cccnc3c2Cl)CC1`, the “activity, negative = inhibition” value was 21.1%. Take `Fc1ccc2c(c1)C(c1ccncc1)=NNC(c1ccc(Cl)cc1)=N2`: the AC50 is 1.78 µM (active). Turning to `COc1cccc(-c2nc(CS(=O)(=O)CC(=O)NCCCOC(C)C)c(C)o2)c1`, the AC50 was 7.94 µM (active). Same read-out and setting: then `COc1ccccc1CNc1ncnc2ccc(-c3ccccc3CN(C)C)cc12`, with 12.6 µM (active). Take `C[N+](C)(C)c1ncnc2c1ncn2[C@@H]1CCCCO1`: the “activity, negative = inhibition” value was -9.49% [at 11.4 µM]. Same read-out and setting: then `Cc1cnc(CNc2cc(-c3ccoc3)ncn2)cn1`, with -21.4%. Regarding `Cc1cccc(Sc2c([N+](=O)[O-])ncn2C)n1`, the “activity, negative = inhibition” value was -3.51%.

As to `c1ccc(-n2ncc3c(NCCCN4CCOCC4)ncnc32)cc1`, the “activity, negative = inhibition” value was -19.7%. Still for that read-out and setting: with `CC(C)(C)NC(=O)C(=O)N/N=C/c1ccc(Br)cc1` the figure was 8.12%. As for `c1ccc2c(c1)-c1nc3ccccc3cc1[C@H]2N1CCOCC1`, the AC50 is 2.51 µM (active). For the molecule `COCCCNC(=O)C1C2C=CC3(CN(Cc4ccc(C)cc4)C(=O)C13)O2` (stereo not drawn), the AC50 is 7.94 µM (active).

Take `Cc1c(N(C)CS(=O)(=O)O)c(=O)n(-c2ccccc2)n1C`: the activity, negative = inhibition is -3.01% [at 25.6 µM].

With `NC(=O)NC(=O)[C@H]1CCCC[C@@H]1C(=O)O`, the activity, negative = inhibition was 2.92% [at 11.4 µM]. On to `CS(=O)(=O)N1CCC2(CCCN(C(c3ccccc3)c3ccccc3)C2)CC1`, for which the AC50 is 3.98 µM (active). As for `CCn1c(N)nc2ccccc21`, the “activity, negative = inhibition” value was -22.1%. Turning to `COc1ccc(C2Nc3ccccc3C(=O)N2Cc2ccco2)cc1COc1ccc([N+](=O)[O-])cc1` (stereo not drawn), the AC50 is 4.47 µM (active). The same measure, in the same setting: then `N#C/C(=C\c1cc(Cl)cc(Cl)c1O)C(=O)NC1CCCCC1`, with 15.8 µM (active). As to `CC(C)CN1CCC2(CC1)CCN(C(=O)c1cccc(F)c1)CC2`, the “activity, negative = inhibition” value is -18%.

Turning to `CC[C@]1(O)C[C@H]2CN(CCc3c([nH]c4ccccc34)[C@](C(=O)OC)(c3cc4c(cc3OC)N(C=O)[C@H]3[C@@](O)(C(=O)OC)[C@H](OC(C)=O)[C@@]5(CC)C=CCN6CC[C@]43[C@H]65)C2)C1`, the AC50 was 3.98 µM (active). On to `Cc1cc(N)n2ncc(-c3ccc(Cl)cc3)c2n1`, for which the AC50 is 15.8 µM (active). On to `O=C(NC1CCCCC1)C(Cc1ccccc1)N1C(=O)C2C3CCC(C3)C2C1=O` (stereo not drawn), for which the AC50 was 8.91 µM (active).

Regarding `Cc1cnc(CNc2ncncc2-c2ccccc2CN(C)C)cn1`, the AC50 is 3.16 µM (active). Turning to `CCN(CC)S(=O)(=O)c1cc(C(=O)Nc2ccncc2)ccc1Cl`, the AC50 is 1 µM (active). Take `COc1ccc(-n2c(=O)c(-c3ccccc3)nc3cnc(N4CCNCC4)nc32)cc1`: the “activity, negative = inhibition” value was -7.64%. The same measure, in the same setting: with `O=C(SCc1cccc2ccccc12)c1ccc(Cl)cc1` the figure was -17.6% [at 11.4 µM]; with `CSc1nc(Oc2ccc(F)cc2)c2ccccc2n1`, 1.87%. Consider `CC(=O)NCCNc1cc(-c2ccccc2C(F)(F)F)ncn1`, for which the “activity, negative = inhibition” value is -6.72%. As for `Cc1cccc(NC(=O)CSc2nc(-c3ccccc3)c(C#N)c(=O)[nH]2)c1C`, the activity, negative = inhibition was 4.48% [at 0.457 µM].

For the molecule `Cc1ccc(CS(=O)(=O)CCC(=O)N2CCOCC2)cc1`, the “activity, negative = inhibition” value was -2.96%. As for `O=C(O)c1nn(-c2ccccc2-c2n[nH]c(=O)[nH]c2=O)c(=O)[nH]c1=O`, the activity, negative = inhibition is -2.84% [at 11.4 µM]. `CCOC(=O)c1ccc(NC(=O)CC2NCCNC2=O)cc1` (stereo not drawn): the “activity, negative = inhibition” value was 4.99%. With `COc1ccc(S(=O)(=O)N2CCN(CC(=O)Nc3cc(OC)cc(OC)c3)CC2)cc1`, the AC50 was 3.98 µM (active). Same read-out and setting: then `CN(C)C(=O)c1ccc(-c2nc(Nc3ccncc3)c3ccccc3n2)cc1`, with 15.8 µM (active). For `O=C(NC1CCCC1)C(c1ccsc1)N(Cc1ccccc1)C(=O)Cc1cccs1` (stereo not drawn), the AC50 is 2 µM (active).

Consider `O=C(O)C[n+]1ccccc1`, for which the activity, negative = inhibition was -14.8% [at 11.4 µM]. Turning to `Cc1cc(C)nc(SCc2nnc(SCC(N)=O)n2Cc2ccco2)n1`, the AC50 is 15.8 µM (active). As for `COc1cc(C)nc(N2CCCC(C(=O)Nc3cc(Cl)ccc3OC)C2)n1` (stereo not drawn), the AC50 is 7.08 µM (active).

On to `CC(C)C(=O)Nc1ccc(C(=O)NNC(=O)CCCOc2ccc(Cl)cc2Cl)cc1`, for which the “activity, negative = inhibition” value was -17.2%. In the case of `COc1ccc(C(=O)Nc2ccc(S(=O)(=O)N3CCOCC3)cc2)cc1OC`, the “activity, negative = inhibition” value was 3.48%.

For the molecule `CCN(CC)c1ccc2c(c1)OC(N)=C(C#N)C2c1cccnc1` (stereo not drawn), the AC50 was 0.891 µM (active).

With `Cc1ccc(Cl)cc1N1CCN(S(=O)(=O)c2ccc3c(c2)OCCO3)CC1`, the “activity, negative = inhibition” value was -22.3%. Turning to `COC(=O)[C@H](C)NC(=O)[C@@H](C)CO`, the activity, negative = inhibition was -19.6% [at 11.4 µM]. Same read-out and setting: then `CC(C)C(=O)NCCCc1ccccc1`, with 2.86% [at 11.4 µM]. On to `CCOC(=O)C1(S(=O)(=O)c2ccc(Cl)cc2)CCN(Cc2ccc(Cl)cc2)CC1`, for which the concentration at half-maximal activity (AC50) was 7.08 µM (active).

For the molecule `Cc1ccc(C)c(S(=O)(=O)NCc2ccc(C(=O)N3CCC(Cc4ccccc4)CC3)cc2)c1`, the AC50 is 2.24 µM (active).

On to `CCc1ccc(NC(=O)c2cc(C(C)C)on2)cc1`, for which the “activity, negative = inhibition” value was -3.41%. As to `CCOC(=O)CSc1nnc(Cc2ccccc2)n1-c1cccc(Cl)c1`, the AC50 was 2 µM (active). Same read-out and setting: then `Cn1c(=O)[nH]c(=O)c2c1nc(CN(Cc1ccccc1)Cc1ccccc1)n2CCN1CCOCC1`, with 4.47 µM (active). `CCN(CC)CCC(=O)Nc1ccc2c(c1)N(C(=O)CN(CC)CC)c1ccccc1CC2`: the activity, negative = inhibition is 3.63% [at 2.29 µM].

Take `Cc1cccc(NC(=O)c2onc3c2CCCC3)c1C`: the “activity, negative = inhibition” value was -26.3%. On the same count and under the same terms, then `Cc1ccc(C(=O)NCCCN2CCOCC2)cc1N1CCCC1=O`, with 15.8%.

As to `Cc1cccc(CCNc2nc3ccccc3n3nnnc23)c1`, the “activity, negative = inhibition” value was -16.1%. With `CC1CCCCN1c1nc(-c2ccncc2)nc2ccccc12` (stereo not drawn), the AC50 is 0.631 µM (active).

Take `CO[C@H]1COC(=O)[C@H](C)NC(=O)C/C=C\[C@@H](C)[C@H](OC)COC(=O)[C@@H](OCc2ccccc2)/C=C\[C@@H]1C`: the activity, negative = inhibition is -29.2% [at 11.4 µM]. In the case of `Cc1cc(NC(=S)Nc2ccccc2)ccc1Br`, the AC50 was 20 µM (active).

As for `COc1ccc(C(=O)NC(CO)c2nnc(SCc3ccc(Cl)c(Cl)c3)n2C)cc1` (stereo not drawn), the activity, negative = inhibition was -5.47% [at 2.29 µM]. Same read-out and setting: with `O=[N+]([O-])c1ccc(Cl)c(-c2ccc(/C=N/c3c(-c4ccco4)nc4ccccn34)o2)c1` the figure was -6.34%.

For `Cc1n[nH]c(=S)n1/N=C/c1ccccc1OCc1ccc(Cl)cc1`, the AC50 was 1.26 µM (active).
